Screening data (PubChem)
An excerpt weighted towards active compounds, which were near 4% of everything screened.
tim10-1 inh: inhibits growth of tim10-1 mutant yeast | S. cerevisiae tim10-1 ts strain growth, BacTiter-Glo, 24 h | inhibition, % at 20 µM | hit rate 2.2% among 330,000 | AID 463190;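 active = inhibition of at least 40%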;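 also: mutant grown at 25 °C; 0% = DMSO wells with yeast and 100% = wells holding no yeast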
NALP1 inh: inhibitors of NALP1 inflammasome in yeast. S. cerevisiae NALP1/ASC/caspase-1 growth, X-gal OD620, 72 h. inhibition, % at 10 µM. hit rate 0.61% among 280,000. AID 2071; in the data active = inhibition mostly above about 24%, no sharp cut-off; inactive = mostly below about 32%
NLRP3 yeast inh: inhibitors of NALP3 inflammasome in yeast | Yeast reconstituted NLRP3/ASC/caspase-1, beta-gal luminescence, 24 h | inhibition, % at 10 µM | hit rate 0.39% among 330,000;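 active = inhibition of 50% or more; inactive = inhibition below 50%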;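 also: plate controls were induced DMSO wells for no effect and uninduced yeast grown without galactose for full effect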
TIM10 inh: inhibits growth of TIM10 yeast strain; S. cerevisiae TIM10 strain growth, BacTiter-Glo luminescence, 24 h; inhibition, % at 10 µM; hit rate 1.4% among 330,000; AID 463195;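 active = inhibition of 40% or more at the single tested concentration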;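 also: wild-type TIM10 isogenic control strain grown at permissive 25 °C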
tim23-1 inh: growth inhibitors of tim23-1 mutant yeast. inhibition, % at 20 µM. hit rate 1.3% among 330,000. S. cerevisiae tim23-1 growth, BacTiter-Glo luminescence, 24 h;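 active = growth inhibition of the mutant yeast at or above 50%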;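 also: temperature-sensitive mutant grown at 25 °C; plate controls were DMSO-treated mutant yeast for no effect and medium wells lacking yeast for full effect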
tim10-1 confirm: confirmation of tim10-1 mutant yeast growth inhibitors; shares compounds with tim10-1 inh; S. cerevisiae tim10-1 ts strain growth, BacTiter-Glo, 24 h; inhibition, % at 20 µM; hit rate 56% among 7,400; AID 463213;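 active = inhibition of yeast growth at or above a set limit in either of two repeat tests at 20 µM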;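 also: tim10-1 mutant grown at permissive 25 °C to find synthetic lethal compounds; 0% = DMSO yeast wells and 100% = medium wells without yeast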
Numbers without * were called inactive; . = not tested or not shown.

SMILES | tim10-1 inh | NALP1 inh | NLRP3 yeast inh | TIM10 inh | tim23-1 inh | tim10-1 confirm
C[C@@H]1CC=C[C@H]2[C@H]1C(=O)N(Cc1ccccc1)[C@H]2c1ccc(-c2ccoc2)cc1F | 41* | -6 | 10 | 30 | 50 | 36*
COc1ccc(C(=O)NCC(c2ccccc2)N2CCCC2)cc1S(=O)(=O)N1CCOCC1 (stereo not given) | -17 | . | 13 | 7 | -9 | .
COc1ccc(OC)c(-c2cc(C(F)(F)F)c3c(n2)sc2c(O)cc(=O)[nH]c23)c1 | 16 | 29 | 19 | 0 | 17 | .
Cc1cc(C(=O)COc2ccccc2[N+](=O)[O-])c(C)n1C1CC1 | 44* | 11 | 3 | 21 | 23 | 27
CN(C)c1ccnc(Nc2ccc(O)cc2)c1C#N | 5 | 19 | 2 | -6 | 8 | .
Cc1ccccc1-n1ncc2c1CC(C)(C)CC2NC(=O)CCCN1CCCC1=O (stereo not given) | 4 | 9 | 9 | 19 | 14 | .
CCOC(=O)/C(=C\c1ccc([N+](=O)[O-])o1)NC(=O)c1ccccc1 | 47* | -6 | 7 | 34 | 44 | 42*
CC(C)(C)C1CCc2c(sc(NC(=O)CSc3ncn[nH]3)c2C#N)C1 (stereo not given) | 40* | -65 | 21 | 23 | 38 | 12
CCOc1ccccc1NC(=O)CCS(=O)(=O)c1ccc(Br)cc1 | 41* | -4 | 0 | 3 | 36 | 39*
Cc1ccccc1NC(=O)CSc1nc(N)c2c3c(sc2n1)CSC(C)(C)C3 | 43* | 24 | 4 | 9 | 39 | 33*
CCn1c(N2CCN(S(=O)(=O)c3ccccc3C(F)(F)F)CC2)nc2ccccc21 | 36 | 8 | 2 | 23 | 35 | .
C/C(CCc1oc2ccccc2c1-c1ccc(C)o1)=N/O | 21 | 25 | 35 | 4 | 3 | .
Fc1ccc(F)c(NC(=S)NCCc2ccccc2)c1 | 46* | 20 | 36 | 35 | 28 | 28
Cc1ccccc1C(=O)NNC(=S)NC(=O)c1cccs1 | 53* | -5 | 18 | 34 | 24 | 21
C(=C\c1ccccc1)/CSc1nnc(-c2ccccc2)n1Cc1ccco1 | 44* | 20 | 13 | 4 | 38 | 26
CC(C)CN(C)Cc1c(C(=O)N2CCc3ccccc3C2)nc2ccc(Cl)cn12 | 38 | -12 | 6 | 36 | 39 | .
COc1cc(CNc2cccc3[nH]c(C(F)(F)F)nc23)cc(OC)c1 | 42* | 36 | 14 | 15 | 39 | 19
c1ccc(-c2sc3ccccc3c2-c2ccc(OCCN3CCCCC3)cc2)cc1 | 2 | . | 9 | -1 | -10 | .
COc1ccc(-c2ncncc2-c2ccc(OC)c(OC)c2)c(O)c1 | 16 | 4 | 7 | 14 | 5 | .
Cc1onc(-c2ccccc2Cl)c1C(=O)OCC(=O)N1CCCCC1 | -5 | . | 10 | 3 | 0 | .
O=C1/C(=C/c2ccc(F)cc2)SC(=S)N1Nc1ncc(C(F)(F)F)cc1Cl | 23 | 30 | 9 | -6 | 11 | .
COc1cc(C(C#N)N2N=C(c3ccccc3)CC2c2ccccc2)ccc1O (stereo not given) | 43* | -12 | 2 | 22 | 37 | 19
COC(=O)c1ccc2nc(NC(=O)C(C)(C)C)sc2c1 | 42* | 18 | 21 | 35 | 46 | 35*
CCOC(=O)c1nn(-c2ccccc2)c(=O)c2c(N)scc12 | 51* | 12 | 1 | 25 | 16 | 26
COc1cccc(-c2sc3cc(OC)c(OC)cc3c2-c2ccc(OCCN3CCCCC3)cc2)c1 | 14 | . | . | 20 | 43 | .
SMILES | tim10-1 inh | NALP1 inh | NLRP3 yeast inh | TIM10 inh | tim23-1 inh | tim10-1 confirm
COc1ccc(/C=C(\NC(=O)c2ccccc2)C(=O)N/N=C/c2sccc2C)cc1 | 51* | 20 | 13 | 19 | -1 | 2
COc1cccc2sc(NNC(=O)COc3ccccc3)nc12 | -13 | -13 | 3 | -4 | -5 | .
CCOC(=O)c1oc2nc(C(C)C)c3c(c2c1N)CCC3 | 43* | 19 | 24 | 21 | 37 | 29
CCCN(CC(=O)Nc1cc(Cl)cc(Cl)c1)CC(=O)Nc1ccc(F)c(F)c1F | 51* | 17 | 3 | 37 | 37 | 29
CCOCCOC(=O)c1ccc(NC(=O)C2COc3ccccc3O2)cc1 (stereo not given) | 42* | 6 | 26 | 14 | 41 | 26
Cc1ccc2c(c1)C(=O)C(=O)N2CC(=O)OC(C)C | 19 | 8 | 7 | 6 | 15 | .
CC1Cc2cc(S(=O)(=O)N3CCCC(C(=O)N4CCCCC4)C3)ccc2N1C(=O)C1CC1 (stereo not given) | 43* | 7 | -1 | -6 | 27 | -27
CN(CC(=O)Nc1ccc(F)c(F)c1F)C(=O)c1n[nH]c(=O)c2ccccc12 | 5 | . | 4 | 9 | 8 | .
Cc1ccc(S(=O)(=O)Nc2ccc(Nc3ccccc3)cc2)cc1 | 43* | 22 | 20 | 16 | 42 | 24
O=C(Cc1csc(-c2ccccc2)n1)NCc1cccs1 | 11 | 0 | 21 | -20 | -12 | .
CC1=CC(C)(C)Nc2ccc(OC(=O)CCN3C(=O)c4ccccc4C3=O)cc21 | 40* | 23 | 14 | 38 | 37 | 32*
O=S(=O)(/N=C(/Nc1cccc2ccccc12)c1ccc(F)cc1)c1ccccc1 | 39 | -4 | 9 | 22 | 32 | .
CCCN1C(=O)S/C(=C\c2ccc(N3CCOCC3)o2)C1=O | 45* | 28 | 21 | 35 | 23 | 48*
Cn1cc(C(C[N+](=O)[O-])c2ccccc2)c2ccccc21 (stereo not given) | 40* | 5 | -38 | 21 | 44 | 49*
O=C(Nc1ccccc1N1CCN(C(=O)c2ccc(Cl)cc2)CC1)c1cc2ccccc2o1 | 27 | -7 | 0 | 19 | 4 | .
Cc1ccc2c(CN3CCN(S(=O)(=O)/C=C/c4ccccc4)CC3)cc(=O)oc2c1 | 40* | 39 | 6 | 36 | 47 | 36*
CC(C(=O)N1CCc2ccccc21)n1cccc1 (stereo not given) | 4 | 4 | 1 | -3 | -2 | .
Cc1cccc(NC(=O)CSc2nnc(NC(=O)c3ccco3)s2)c1 | -6 | 1 | 25 | -21 | 8 | .
COc1ccc(C(=O)Oc2ccc3c(c2)OCO3)cc1OC | 42* | -13 | 16 | 11 | 17 | 30
O=C1CN(C(=O)COC(=O)c2cccc(OCc3ccccc3)c2)c2ccccc2N1 | 15 | 17 | 10 | 11 | -2 | .
COc1ccccc1C(=O)Nc1ccccc1N1CCN(C(=O)c2ccc(Cl)cc2)CC1 | 47* | 2 | 14 | 29 | 44 | 17
O=C(COc1ccc(Cl)cc1Cl)NNC(=O)c1cccnc1 | 8 | 2 | 11 | -11 | 10 | .
CCOC(=O)N1CCN(CC(O)COc2cc(C)cc(C)c2)CC1 (stereo not given) | -11 | -28 | 8 | 3 | 3 | .
O=C(COC(=O)Cc1c(F)cccc1Cl)NC(=O)Nc1ccccc1F | 2 | . | 2 | 9 | 14 | .
COc1ccc2c(c1)OC[C@H]1[C@H]2N2C(=O)c3cc(OC)ccc3NC(=O)[C@@]2(C)[C@H]1c1ccccc1 | 44* | . | -10 | 15 | 18 | 4
